According to ChEMBL document CHEMBL3988442, “University of Dundee, Small-Polar-MMV Screening Library” (2021):
About 13,000 (27%) of roughly 48,000 compounds showed an effect of 50% or more. This is one part of the list.

test system: Wolbachia pipientis; assay: Anti-Wolbachia Cell-Based Screen; type: functional; design: scale not given: in the data most compounds retested in dose-response had high values; conditions: 5 µM

Row | SMILES | Percent Effect
1 | CN(Cc1ccc(Cl)s1)C(=O)CN(C)C1CCc2ccccc21 (centres undefined) | 3.858%
2 | COc1ccc(CCN2CCc3c(nc(C4CC4)n3C)C2)cc1 | -1.016%
3 | CCOc1cc(CNC(C)c2ccc(F)cc2)ccn1 (centres undefined) | -5.561%
4 | CS(=O)(=O)N1C[C@@H]2CC[C@H](C1)N(C(=O)Cn1ccc3ccccc31)C2 | -4.366%
5 | Cc1ncsc1C(=O)NCCSCCCO | -0.9457%
6 | Cc1cc(N2CCC(n3cc(CN4CCC[C@@H]4CO)nn3)CC2)ccn1 | -20.23%
7 | COc1cccc(CN2CCCCCC2c2cccs2)c1OC (centres undefined) | 128.6%
8 | Cc1cccc(OCCCN2CCC(N(C)Cc3noc(C)n3)C2)c1 (centres undefined) | 112.7%
9 | O=C(NCc1ccccc1CN1CCCCCC1)Nc1nncs1 | -11.94%
10 | Cc1noc(C)c1CN1C[C@@H](C(=O)O)[C@H](C(C)C)C1 | -19.42%
11 | CCOC(=O)C(C)NC(=O)CCSc1ccc(F)cc1 (centres undefined) | 5.779%
12 | O=C(CNC(=O)C1CCCC1)NCC(O)c1ccc2ccccc2c1 (centres undefined) | -9.214%
13 | CS(=O)(=O)N1CCC(Oc2ccc(C(=O)N3CCSCC3)cc2Cl)CC1 | 7.501%
14 | CCS(=O)(=O)N1C[C@@H](Oc2ccccn2)[C@H]2OCCC[C@H]21.O=C(O)C(F)(F)F | -45.01%
15 | Cc1cccc(SC2CCN(C(=O)CCCS(N)(=O)=O)CC2)c1 | 79.05%
16 | Cc1cccc(NC(=O)CN(C)C(=O)c2ccc(-n3cccc3)nc2)n1 | 6.082%
17 | CN(C(=O)CNc1ccc(C#N)cc1)C1CCN(c2ccccn2)CC1 | 6.622%
18 | CCC(=O)N1CCCC1c1nccnc1Nc1ncccn1 (centres undefined) | -3.342%
19 | CCn1[nH]c(C)c2c(C(F)(F)C(F)(F)F)cc(=O)nc1-2 | -26.97%
20 | Cc1ccc(N2CCO[C@H]3[C@H](OCC(=O)N4CCCC4)CC[C@@H]32)cc1.O=C(O)C(F)(F)F | -12.38%
21 | O=C(COCc1ccccc1)N1CCCC1c1noc(C2CC2)n1 (centres undefined) | 106.9%
22 | CCOCCn1c(=O)n(CCC(C)C)c2ncc(C(=O)O)cc21 | -3.937%

Row | SMILES | Percent Effect
23 | COc1cccc(N2CCN(C(C(=O)O)c3ccc(OC)nc3)CC2)c1 (centres undefined) | -2.782%
24 | CO[C@H]1COC[C@@H]1NC(=O)C1(Oc2ccc(Cl)cc2)CCNCC1 | 6.112%
25 | Cc1cccc(CN2CCC(c3nnsc3S(C)(=O)=O)CC2)c1 | 168.1%
26 | Cl.Fc1cccc(F)c1Cn1c(C2CCNCC2)cc2cccnc21 | 115.5%
27 | O=C(Nc1ccc(CN2CCOCC2)cc1)c1nccn2ccnc12 | -3.19%
28 | CN(Cc1ccccc1)CC1CC2(CO1)CN(c1nncs1)C2 (centres undefined) | 4.017%
29 | CC(C)CN1CCC(NC(=O)NCCC(=O)NCc2ccccc2)CC1 | -0.3399%
30 | CC(C#N)CN(C)Cc1cc(Cl)cc2cccnc12 (centres undefined) | -4.416%
31 | Cc1cc(C(=O)N2CCC3(CC(=O)NC3=O)C2)c(-c2ccccc2)o1 (centres undefined) | 0.657%
32 | CC(C)(N)c1cn(C2CCN(C(=O)CCC3CCCCC3)CC2)nn1 | -21.08%
33 | CCS(=O)(=O)CC(=O)Nc1cc(-c2cccc(F)c2F)n[nH]1 | 100.6%
34 | CC(C)(C)c1noc(CNc2ccccc2N2CCC(O)CC2)n1 | -3.978%
35 | O=C(NC1CCC1)[C@H]1C[C@@H]2CN(CC3CC3)C[C@H]1O2.O=C(O)C(F)(F)F | 120%
36 | c1cncc(CN2CCC(NCCc3ccc4c(c3)CCO4)CC2)c1 | 11.75%
37 | Cc1cc(CN(C)C(=O)NCc2ccccn2)no1 | 9.808%
38 | CCOCC1CN(C(=O)c2cccc(C)n2)Cc2cnn(C)c21 (centres undefined) | 129.5%
39 | O=C(CCc1nccs1)N1CCN(c2cccnn2)CC1 | 5.775%
40 | Cc1csc(C2CCCN(C(=O)c3cnc4n[nH]c(C)c4c3)C2)n1 (centres undefined) | -1.582%
41 | Cc1ccc(CNC(=O)c2nc3c(n2C)CCN(c2ncccn2)C3)o1 | 77.66%
42 | COc1ccc(CN2CCCC(Nc3cccc(F)c3)C2)cc1O (centres undefined) | -4.671%
43 | O=C(Cc1ccccn1)N1CCN(C(=O)CC2CCCC2)CC1 | 111.6%
44 | CCOC(C)c1nc(CN2CCNCC2)cs1 (centres undefined) | 1.236%

Row | SMILES | Percent Effect
45 | Cc1nc(-c2ccccc2)nc2c1CCN(Cc1nccn1C)CC2 | 118.4%
46 | COc1ccnc(N2C[C@@H](NS(=O)(=O)N(C)C)[C@H](C(C)C)C2)n1 | 1.494%
47 | COc1ccc(C(=O)N2C[C@@H](CN3CCCCC3)[C@@H](CO)C2)cc1Cl | -0.8846%
48 | COc1ccccc1-c1ccc(C(=O)N2C[C@H]3CC[C@@H]2CN(C)C3)cc1 | 3.488%
49 | CN(C)CCN1C[C@@H]2CN(S(=O)(=O)c3ccccc3)C[C@@H]2C1=O.O=C(O)C(F)(F)F | 104.5%
50 | CCCS(=O)(=O)N1CCC2(CC1)CN(C(=O)N(C)C)c1ccccc12 | -3.576%
51 | Cc1ccc(C(=O)N2CCN(C(=O)NC(C)Cn3ccnc3)CC2)o1 (centres undefined) | 0.8524%
52 | CN1CCN(c2ccc(NCc3ccc([S+](C)[O-])cc3)cn2)CC1 (centres undefined) | -11.28%
53 | CN1CC(=O)N(C2CCNC2)Cc2c(NC3CCCC3)ncnc21 (centres undefined) | 104.3%
54 | Cc1ccc(CN(C)C(=O)CN2CCCCC2Cn2cncn2)cc1 (centres undefined) | -11.49%
55 | CCn1ccnc1C1CCN(C(=O)C(O)c2ccc(OC)cc2)CC1 (centres undefined) | 13.84%
56 | Cn1c2c(c(=O)n1C)CN(C(=O)c1ccsc1)CCC2 | -11.42%
57 | Cc1ccc(C(=O)Cc2c(Cl)nc3n(C)c(=O)n(C)c(=O)n23)cc1 | 91.64%
58 | CC1CCC(NS(=O)(=O)CC(=O)NCC2CCC2)CC1 (centres undefined) | 101.5%
59 | O=C(C1CCCC1)N1CC2(CCN(C3COC3)CC2)Cc2ccccc21 | 95.07%
60 | N#CCSCCCN1CCN(C(=O)c2ccccc2F)CC1 | 105.1%
61 | CCc1nc(CN(C)Cc2nc(-c3ccccc3Cl)oc2C)no1 | -5.34%
62 | CN(Cc1ccco1)Cc1cnc2n1CCN(S(C)(=O)=O)CC2.O=C(O)C(F)(F)F | 3.882%
63 | CNC(=O)C1(c2cnccn2)CCCN1C(=O)c1ccccc1 (centres undefined) | 95.42%
64 | O=C(c1cscn1)N1C[C@H](OCc2cccnc2)[C@H]2COC[C@H]21 | 102.7%
65 | Cn1cc(S(=O)(=O)NCCc2nnc3ccccn23)cn1 | -3.582%
66 | Cc1ncsc1CCC(=O)NCc1cc2n(n1)CCNC2 | -3.955%

Row | SMILES | Percent Effect
67 | CS(=O)(=O)Cc1ccc(NC(=O)Cc2cccnc2)cc1F | 17.36%
68 | COCCN1CCN(C(=O)c2ccc(C)cc2F)[C@H]2CS(=O)(=O)C[C@H]21 | 8.657%
69 | COC(=O)N1CCc2ccccc2C1C(=O)NCc1ccncc1 (centres undefined) | 5.289%
70 | COCCN1CC[C@H]2CN(c3cc(OC)ncn3)C[C@@H]2C1=O.O=C(O)C(F)(F)F | -11.01%
71 | Cc1ccc(C(=O)N2CCc3nc4c(C)csc4c(=O)n3CC2)cn1 | 130.6%
72 | CN1CCOC(CNCc2csc(C3CCCC3)n2)C1 (centres undefined) | 96.75%
73 | CCOCc1nc2c(c(NC(CC)c3ccnn3C)n1)CCNCC2 (centres undefined) | -1.595%
74 | COc1ccc2[nH]cc(C(=O)N3C[C@@H](O)[C@H](N4CCCC4)C3)c2c1 | 103.4%
75 | CN(C)C(=O)C1(CCCc2ccncc2)CCCN1 (centres undefined) | -8.359%
76 | O=C(O)C(F)(F)F.O=C([C@@H]1CC[C@@H]2[C@@H](CCN2CCOCc2ccccc2)O1)N1CCCC1 | -30.56%
77 | Cc1ccc(-c2nnc(CN3CCN(c4ccccn4)CC3)o2)cc1 | 118.2%
78 | O=C(O)C(F)(F)F.O=S(=O)(c1cccs1)N1CC[C@H]2[C@H]1CCN2c1ncccn1 | -7.709%
79 | CN1CCC(N2CC[C@@H]3[C@@H](CCC(=O)N3CCC3=CCCCC3)C2)CC1 | -18.13%
80 | CCNC(=O)[C@@H]1C[C@H](N)CN1C1CCN(c2ccccc2OC)CC1 | -4.243%
81 | CC(C)C(C(=O)N(C)C)c1cccc(Cl)c1 (centres undefined) | -9.046%
82 | COCC(c1ccccn1)N(C)C(=O)c1cc(-c2ccccc2O)n[nH]1 (centres undefined) | -8.202%
83 | CCOCCNC(=O)C(CCSC)NC(=O)c1ccc2ccccc2n1 (centres undefined) | 5.309%
84 | O=C(NCCN1CCCC(CO)C1)c1ccc2sccc2c1 (centres undefined) | 0.9044%
85 | CC(C)n1cc(C(=O)NCC(CO)Cc2cccs2)cn1 (centres undefined) | 100.7%
86 | CCNC(=O)N1C[C@@H]2OCC(=O)N(Cc3cccnc3)[C@@H]2C1 | -2.175%
87 | Cc1cn2c(=O)c(-c3ccnc(N4CCC[C@@H]4CO)n3)cnc2s1 | 87.72%
88 | O=C(c1cnco1)N1C[C@@H]2CC[C@H](Oc3ccccc3F)[C@@H]2C1 | -11.33%

Row | SMILES | Percent Effect
89 | O=S(=O)(c1ccccc1Cl)N1CCc2nc(C3CCNCC3)ncc2C1 | -5.628%
90 | Cc1cccc(C(C)(C)CNC(=O)CN(C)S(=O)(=O)c2cccnc2)c1 | 4.775%
91 | CC(C)Nc1nc2c(c(NC3CC3)n1)CCN(Cc1nccn1C)CC2.O=C(O)C(F)(F)F | 5.459%
92 | Cc1cc2c(=O)n3c(nc2s1)CCN(Cc1cnc(C(C)C)nc1)CC3 | -3.495%
93 | CCc1nnc(C2Cc3ccccc3CN2Cc2cc(C)on2)o1 (centres undefined) | 6.832%
94 | COCCN1C(=O)CCC12CCCN(C(=O)CC1CC1)CC2 (centres undefined) | 103.4%
95 | Cc1nn(CC(=O)NCc2cc3n(n2)CCCN(CC(C)C)C3)cc1Cl | -2.88%
96 | c1ccc(OCCCN2CCN(c3ccc4nncn4n3)CC2)cc1 | 7.239%
97 | OCCOc1ccc(NCc2cccc3[nH]ccc23)cn1 | 0.765%
98 | CCN(CC)C(CNCc1ccc(C)o1)c1ccco1 (centres undefined) | 6.767%
99 | COc1cccc(CNC2CCCOc3cc(C)ccc32)n1 (centres undefined) | -12.28%
100 | Cc1nnc(CN2CCC(Oc3ccc(C)c(C)c3)CC2)o1 | -18.16%
101 | Cc1cc(N2CCCC(N(C)C)C2)n2nccc2n1 (centres undefined) | 14.85%
102 | CCc1nc(C)c(C(=O)N(C)Cc2cnc3ccccn23)o1 | -30.87%
103 | Cc1nnc(N2C[C@@H]3CCCO[C@@H]3[C@H](N(C)C)C2)s1 | -8.785%
104 | COC(=O)C1(NCc2nc(C)c(C)o2)CCC(C)CC1 (centres undefined) | -8.144%
105 | CCC(CC)(CNC(=O)OC(C)(C)C)NC(=O)C1CCOCC1 | 5.998%
106 | Cc1nc(CN2C(=O)C[C@H]3[C@H]2CCN3C2CCOC2)cs1.O=C(O)C(F)(F)F (some centres undefined) | 104.4%
107 | Cc1cc(C(=O)N2CCCC3(CNC(=O)O3)C2)c2c(C)nn(C)c2n1 (centres undefined) | 2.308%
108 | c1cnn(C2CN(Cc3nc(-c4ccsc4)no3)C2)c1 | -8.892%
109 | Cc1ccc(CN2CCN(c3ncccc3Cl)CC2CCO)cc1 (centres undefined) | -15.14%
